From ChEMBL document CHEMBL1201862, “PubChem BioAssay data set” (2004) come the findings set out here.

The campaign covered roughly 1,200 compounds. About 140 (12%) were called active. This is one part of a sample in which actives are shown more often than they occur. The rule behind the calls is not given here.

The test in a line: restoration of mutant CFTR halide transport – FRT cells, YFP quenching, cherry-pick, dose response (AID 743402). It is filed as functional, cell-based.
On to `O=C1NC(=O)C(=Cc2c(Cl)cccc2Cl)C(=O)N1`, for which the AbsAC35 is 29.4 µM (active).
With `O=C(Nc1ccccc1)N1CCCCN2[C@@H](CO)[C@H](c3ccc(C#Cc4ccccc4)cc3)[C@@H]2C1` the figure was 31.2 µM (active).
